From PubChem BioAssay (NCI)
About 79,000 compounds went through this panel and 15% of them were active in at least one assay; those are over-represented in the sample as a whole. Calls of active or inactive are those of the source. No stated cut-off is given here; in the data, active means growth inhibition above about 70%; inactive means the rest.

Columns and labels:
[1] = NCI Yeast Anticancer Drug Screen. Data for the wt1 strain (AID 149);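 further: 0% = growth of vehicle-treated wt1 cultures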; settings: S. cerevisiae wt1 strain (SPY 50644) growth inhibition, active compounds read high
Outline: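 Using yeast strain wt1, compound-induced growth inhibition was determined against vehicle-treated cultures.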

[2] = NCI Yeast Anticancer Drug Screen. Data for the rad50EPP+ strain (AID 151);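 further: 0% = growth of vehicle-treated control cultures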; settings: S. cerevisiae rad50 mutant strain, active compounds read high
Outline: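 rad50EPP+ yeast treated with test compounds. Readout: growth vs vehicle control.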

[3] = NCI Yeast Anticancer Drug Screen. Data for the mgt1 strain (AID 153); settings: S. cerevisiae mgt1 mutant growth inhibition, active compounds read high
Outline: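 Growth inhibition relative to vehicle controls was scored for the mgt1 yeast strain after compound exposure.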

[4] = NCI Yeast Anticancer Drug Screen. Data for the rad50 strain (AID 155);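 further: 0% = growth of vehicle-only cultures of the same strain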; settings: S. cerevisiae rad50 strain growth inhibition, active compounds read high
Outline: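 Relative growth inhibition (compound vs vehicle) was measured in yeast with a defined repair-gene alteration.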

[5] = NCI Yeast Anticancer Drug Screen. Data for the mec2-1 strain (AID 157); settings: S. cerevisiae mec2-1 strain, active compounds read high
Outline: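 Growth inhibition is read against vehicle-treated controls after compound exposure of the mec2-1 yeast strain, which is defective in DNA damage repair or cell cycle control.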

[6] = NCI Yeast Anticancer Drug Screen. Data for the rad14 strain (AID 159);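 further: 0% = growth of vehicle-treated control cultures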; settings: S. cerevisiae rad14 strain growth inhibition, active compounds read high
Outline: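 Screen for anticancer potential: a yeast strain altered in DNA damage repair is grown with compound, and reduced growth is quantified against vehicle controls.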

[7] = NCI Yeast Anticancer Drug Screen. Data for the sgs1 mgt1 strain (AID 161);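 further: 0% = growth of cultures given vehicle only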; settings: S. cerevisiae sgs1 mgt1 strain, active compounds read high
Outline: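 Percent growth inhibition was derived by comparing compound-exposed mutant yeast with vehicle-exposed cultures. The strain carries alterations in DNA damage repair.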

[8] = NCI Yeast Anticancer Drug Screen. Data for the CLN2oe strain (AID 163);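 further: 0% = growth of vehicle-only control cultures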; settings: S. cerevisiae CLN2oe strain, active compounds read high
Outline: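 Compound-treated yeast; growth vs vehicle ctrl = % inhibition. Genetically altered strain (cell-cycle control).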

[9] = NCI Yeast Anticancer Drug Screen. Data for the cln2 rad14 strain (AID 165);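 further: 0% = growth equal to vehicle treated cultures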; settings: S. cerevisiae cln2 rad14 strain, active compounds read high
Outline: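 Growth inhibition, relative to vehicle-treated controls, is the read-out. The test organism is a yeast strain with defined genetic alterations, cln2 rad14.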

[10] = NCI Yeast Anticancer Drug Screen. Data for the bub3 strain (AID 167); settings: S. cerevisiae bub3 mutant strain, active compounds read high
Outline: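 Screening used yeast with an engineered genetic alteration affecting cell cycle control. Compound-exposed cultures were compared with vehicle cultures, and reduced growth was taken as inhibition.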

[11] = NCI Yeast Anticancer Drug Screen. Data for the wt2 strain (AID 169);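 further: 0% = growth of vehicle-treated yeast cultures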; settings: S. cerevisiae wt2 strain growth inhibition, active compounds read high
Outline: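 Compound exposure of yeast; growth compared with vehicle controls; inhibition reported.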

[12] = NCI Yeast Anticancer Drug Screen. Data for the mlh1 strain (AID 171);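 further: 0% = growth of vehicle-treated control cultures of the same strain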; settings: S. cerevisiae mlh1 strain growth inhibition, active compounds read high
Outline: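 Compounds are applied to a genetically altered yeast strain, and its growth is compared with that of vehicle-treated cultures to give percent inhibition.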

[13] = NCI Yeast Anticancer Drug Screen. Data for the sgs1 strain (AID 173);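 further: 0% = growth of vehicle-only control cultures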; settings: S. cerevisiae sgs1 mutant, active compounds read high
Outline: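 Compounds applied to genetically altered yeast; growth compared with vehicle-treated cultures to give % inhibition.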

[14] = NCI Yeast Anticancer Drug Screen. Data for the mlh1 rad18 strain (AID 175); settings: S. cerevisiae mlh1 rad18 strain growth inhibition, active compounds read high
Outline: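 Cells of a genetically altered yeast strain, deficient in DNA damage repair, were treated with compound. Their growth was then compared with that of vehicle-treated cultures to give inhibition.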

[15] = NCI Yeast Anticancer Drug Screen. Data for the rad18 strain (AID 177); settings: S. cerevisiae rad18 mutant growth inhibition, active compounds read high
Outline: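 Compounds are applied to a repair-deficient yeast strain, and growth is compared with that of vehicle-treated cultures to give percent inhibition.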

[16] = at 5.0 µM (retest, dose inferred, filed as 0.5)
[17] = at 50.0 µM (retest, dose inferred, filed as 5.0)

Measured: growth inhibition

O=[N+]([O-])[O][Sn]([O][Sn]([O][N+](=O)[O-])([c]1ccccc1)[c]1ccccc1)([c]1ccccc1)[c]1ccccc1
active: [2]; at 100.0 µM 99% | [3]; at 100.0 µM 94% | [4]; at 100.0 µM 85% | [5]; at 100.0 µM 86% | [6]; at 100.0 µM 94% | [7]; [17] 94% | [7]; at 50.0 µM 70% | [10]; [17] 84% | [10]; at 50.0 µM 72.5% | [12]; at 100.0 µM 94% | [13]; at 100.0 µM 98% | [15]; at 100.0 µM 90%
inactive: [1]; at 1.2 µM -3% | [1]; at 3.7 µM -7% | [1]; at 11.0 µM -11% | [1]; at 33.0 µM -2% | [1]; at 100.0 µM 62% | [2]; at 1.2 µM 8% | [2]; at 3.7 µM -2% | [2]; at 11.0 µM 0% | [2]; at 33.0 µM 20% | [3]; at 1.2 µM 8% | [3]; at 3.7 µM 10% | [3]; at 11.0 µM 25% | [3]; at 33.0 µM 10% | [4]; at 1.2 µM 16% | [4]; at 3.7 µM 20% | [4]; [16] 25% | [4]; at 11.0 µM 16% | [4]; at 33.0 µM 28% | [4]; [17] 66% | [4]; at 50.0 µM 65.2% | [5]; at 1.2 µM 9% | [5]; at 3.7 µM 0% | [5]; [16] 11% | [5]; at 11.0 µM 16% | [5]; at 33.0 µM 14% | [5]; [17] 44% | [5]; at 50.0 µM 57.6% | [6]; at 1.2 µM 0% | [6]; at 3.7 µM -8% | [6]; at 11.0 µM -7% | [6]; at 33.0 µM 22% | [7]; [16] 35% | [8]; at 1.2 µM -32% | [8]; at 3.7 µM -48% | [8]; at 11.0 µM -34% | [8]; at 33.0 µM -30% | [8]; at 100.0 µM 29% | [9]; [16] 3% | [9]; [17] 26% | [9]; at 50.0 µM 30.2% | [10]; at 1.2 µM 8% | [10]; at 3.7 µM -4% | [10]; [16] 23% | [10]; at 11.0 µM -7% | [10]; at 33.0 µM 6% | [10]; at 100.0 µM 62% | [11]; at 1.2 µM -47% | [11]; at 3.7 µM -47% | [11]; at 11.0 µM -25% | [11]; at 33.0 µM -26% | [11]; at 100.0 µM 58% | [12]; at 1.2 µM 7% | [12]; at 3.7 µM -3% | [12]; at 11.0 µM 5% | [12]; at 33.0 µM 35% | [13]; at 1.2 µM -6% | [13]; at 3.7 µM -12% | [13]; at 11.0 µM -24% | [13]; at 33.0 µM 51% | [14]; [16] 19% | [14]; [17] 67% | [14]; at 50.0 µM 68% | [15]; at 1.2 µM -12% | [15]; at 3.7 µM -12% | [15]; at 11.0 µM -11% | [15]; at 33.0 µM 5%
